Drawing on paper PMC11006913, this text covers binding signal for six sequences.

Numbering of substitutions follows the chain as printed.

Holding throughout (test): PBM; 200 nM protein, PBS
Common to all, as to details: dsDNA, one strand shown

The target of experiment [1] is HOXB4 (Homo sapiens, UniProt P17483 148-234).
Experiment [2] deals with T1, VENTX (Homo sapiens, UniProt O95231 78-163, R121Q).
T1 sequence: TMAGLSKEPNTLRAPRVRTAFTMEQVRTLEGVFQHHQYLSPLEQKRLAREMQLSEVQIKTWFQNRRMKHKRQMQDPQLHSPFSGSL

Experiment [3] has as its target HOXA4 (Homo sapiens, UniProt Q00056 201-287, W262R).
For a further experiment, the target named is ALX4 (Homo sapiens, UniProt Q9H161 200-286).
ALX4, sequence (Q9H161 200-286): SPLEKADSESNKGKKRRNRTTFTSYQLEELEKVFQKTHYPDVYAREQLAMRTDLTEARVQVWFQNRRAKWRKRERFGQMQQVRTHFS
For experiment [4], the target named is T2, PAX4 (Homo sapiens, UniProt O43316 9-242, R200K).
T2 sequence: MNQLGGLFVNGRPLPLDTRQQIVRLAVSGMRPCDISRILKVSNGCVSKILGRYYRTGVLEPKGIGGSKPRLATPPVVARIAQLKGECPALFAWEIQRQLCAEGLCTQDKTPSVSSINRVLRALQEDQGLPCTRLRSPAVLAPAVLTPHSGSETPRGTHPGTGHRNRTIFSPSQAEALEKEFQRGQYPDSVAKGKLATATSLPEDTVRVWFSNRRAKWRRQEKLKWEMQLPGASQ

Experiment [5] deals with PRRX1 (Homo sapiens, UniProt P54821 80-166, F113S).
PRRX1 (Homo sapiens, UniProt P54821 80-166, F113S), sequence (P54821 80-166 F113S): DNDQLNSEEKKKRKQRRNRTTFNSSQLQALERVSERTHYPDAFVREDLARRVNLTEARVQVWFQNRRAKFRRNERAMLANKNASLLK
For experiment [6], the target named is T3, VENTX (Homo sapiens, UniProt O95231 78-163, Y115F).
T3 sequence: T1 sequence with Y38F, Q44R

A further experiment addresses HOXA2 (Homo sapiens, UniProt O43364 129-215, R185T).
Experiment [7] concerns the target HOXA4 (Homo sapiens, UniProt Q00056 201-287, R217L).
Experiment [8] concerns the target HOXB4 (Homo sapiens, UniProt P17483 148-234, V174I).
In experiment [9] the target is T4, PAX4 (Homo sapiens, UniProt O43316 9-242, R200Q).
T4 sequence: T2 sequence with K192Q

Experiment [10] addresses T5, PAX4 (Homo sapiens, UniProt O43316 9-242, F177V).
T5 sequence: T2 sequence with F169V, K192R

Experiment [11] deals with HOXA4 (Homo sapiens, UniProt Q00056 201-287).
HOXA4 (Homo sapiens, UniProt Q00056 201-287), sequence (Q00056 201-287): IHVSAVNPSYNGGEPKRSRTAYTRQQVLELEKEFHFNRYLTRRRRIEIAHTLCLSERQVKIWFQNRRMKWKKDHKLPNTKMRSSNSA
The target in experiment [12] is MSX2 (Homo sapiens, UniProt P35548 130-214).
MSX2 (Homo sapiens, UniProt P35548 130-214), sequence (P35548 130-214): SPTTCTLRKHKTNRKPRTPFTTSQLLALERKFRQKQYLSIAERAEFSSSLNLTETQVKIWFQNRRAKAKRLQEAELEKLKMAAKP
Experiment [13] concerns the target T6, PAX4 (Homo sapiens, UniProt O43316 9-242, F177Y).
T6 sequence: T2 sequence with F169Y, K192R

Experiment [14] concerns the target MSX2 (Homo sapiens, UniProt P35548 130-214, F161Y).
Experiment [15] addresses VAX1 (Homo sapiens, UniProt Q5SQQ9 86-172, T142I).
Experiment [16] deals with HOXA4 (Homo sapiens, UniProt Q00056 201-287, W262F).
HOXA4 (Homo sapiens, UniProt Q00056 201-287, W262F), sequence (Q00056 201-287 W262F): as the sequence (Q00056 201-287) above, with W62F counted along it
Experiment [17] concerns the target PRRX1 (Homo sapiens, UniProt P54821 80-166).
The target in experiment [18] is VAX1 (Homo sapiens, UniProt Q5SQQ9 86-172, K157R).
VAX1 (Homo sapiens, UniProt Q5SQQ9 86-172, K157R), sequence (Q5SQQ9 86-172 K157R): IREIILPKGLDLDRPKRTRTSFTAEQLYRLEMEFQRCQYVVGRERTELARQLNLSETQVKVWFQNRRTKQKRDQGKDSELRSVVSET

PRRX1 (Homo sapiens, UniProt P54821 80-166), sequence (P54821 80-166): as the sequence (P54821 80-166 F113S) above, with S34F counted along it
HOXA4 (Homo sapiens, UniProt Q00056 201-287, R217L), sequence (Q00056 201-287 R217L): as the sequence (Q00056 201-287) above, with R17L counted along it
HOXA4 (Homo sapiens, UniProt Q00056 201-287, W262R), sequence (Q00056 201-287 W262R): as the sequence (Q00056 201-287) above, with W62R counted along it
HOXA2, sequence (O43364 129-215 R185T): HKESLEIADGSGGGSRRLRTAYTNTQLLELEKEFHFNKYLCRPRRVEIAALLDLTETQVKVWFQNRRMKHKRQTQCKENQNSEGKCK
MSX2 (Homo sapiens, UniProt P35548 130-214, F161Y), sequence (P35548 130-214 F161Y): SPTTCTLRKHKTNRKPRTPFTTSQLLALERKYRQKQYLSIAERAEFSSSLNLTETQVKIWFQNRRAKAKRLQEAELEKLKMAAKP
HOXB4 (Homo sapiens, UniProt P17483 148-234, V174I), sequence (P17483 148-234 V174I): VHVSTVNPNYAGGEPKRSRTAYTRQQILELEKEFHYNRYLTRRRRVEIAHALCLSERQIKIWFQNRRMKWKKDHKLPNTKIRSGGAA
HOXB4 (Homo sapiens, UniProt P17483 148-234), sequence (P17483 148-234): as the sequence (P17483 148-234 V174I) above, with I27V counted along it
VAX1 (Homo sapiens, UniProt Q5SQQ9 86-172, T142I), sequence (Q5SQQ9 86-172 T142I): as the sequence (Q5SQQ9 86-172 K157R) above, with T57I, R72K counted along it

Take CAATTAGC: the binding signal with HOXB4 [1] was 13.3 upbm affinity estimate (log intensity, higher = more binding, comparable within an allelic series); in the experiment with VENTX [2] it was 12.6 upbm affinity estimate (log intensity, higher = more binding, comparable within an allelic series); in the experiment with HOXA4 [3] it was 10.5 upbm affinity estimate (log intensity, higher = more binding, comparable within an allelic series); with ALX4 it was 14.1 upbm affinity estimate (log intensity, higher = more binding, comparable within an allelic series); in the experiment with PAX4 [4], 11.6 upbm affinity estimate (log intensity, higher = more binding, comparable within an allelic series); with PRRX1 [5] it was 11.1 upbm affinity estimate (log intensity, higher = more binding, comparable within an allelic series). Besides, the binding signal in the experiment with VENTX [6] is 12.3 upbm affinity estimate (log intensity, higher = more binding, comparable within an allelic series); in the experiment with HOXA2, 13.4 upbm affinity estimate (log intensity, higher = more binding, comparable within an allelic series); with HOXA4 [7], 11.9 upbm affinity estimate (log intensity, higher = more binding, comparable within an allelic series); with HOXB4 [8] it was 14 upbm affinity estimate (log intensity, higher = more binding, comparable within an allelic series); in the experiment with PAX4 [9], 12 upbm affinity estimate (log intensity, higher = more binding, comparable within an allelic series); in the experiment with PAX4 [10] it was 10.3 upbm affinity estimate (log intensity, higher = more binding, comparable within an allelic series). The binding signal in the experiment with HOXA4 [11] is 13.9 upbm affinity estimate (log intensity, higher = more binding, comparable within an allelic series); with MSX2 [12] it was 14.1 upbm affinity estimate (log intensity, higher = more binding, comparable within an allelic series); with PAX4 [13], 10.8 upbm affinity estimate (log intensity, higher = more binding, comparable within an allelic series); in the experiment with MSX2 [14], 13.8 upbm affinity estimate (log intensity, higher = more binding, comparable within an allelic series); with VAX1 [15], 13.3 upbm affinity estimate (log intensity, higher = more binding, comparable within an allelic series); with HOXA4 [16], 11.5 upbm affinity estimate (log intensity, higher = more binding, comparable within an allelic series). In addition, the binding signal was 13.4 upbm affinity estimate (log intensity, higher = more binding, comparable within an allelic series) with PRRX1 [17] and 13.3 upbm affinity estimate (log intensity, higher = more binding, comparable within an allelic series) in the experiment with VAX1 [18].
With TAATTAGA, the binding signal is 13.5 upbm affinity estimate (log intensity, higher = more binding, comparable within an allelic series) in the experiment with HOXB4 [1]; 12.5 upbm affinity estimate (log intensity, higher = more binding, comparable within an allelic series) in the experiment with VENTX [2]; 10.8 upbm affinity estimate (log intensity, higher = more binding, comparable within an allelic series) with HOXA4 [3]; 14.5 upbm affinity estimate (log intensity, higher = more binding, comparable within an allelic series) with ALX4; 12.2 upbm affinity estimate (log intensity, higher = more binding, comparable within an allelic series) with PAX4 [4]; 11.9 upbm affinity estimate (log intensity, higher = more binding, comparable within an allelic series) in the experiment with PRRX1 [5]. Besides, the binding signal with VENTX [6] is 12.4 upbm affinity estimate (log intensity, higher = more binding, comparable within an allelic series); with HOXA2, 13.9 upbm affinity estimate (log intensity, higher = more binding, comparable within an allelic series); with HOXA4 [7] it was 12.5 upbm affinity estimate (log intensity, higher = more binding, comparable within an allelic series); with HOXB4 [8], 14.2 upbm affinity estimate (log intensity, higher = more binding, comparable within an allelic series); in the experiment with PAX4 [9] it was 12.7 upbm affinity estimate (log intensity, higher = more binding, comparable within an allelic series); in the experiment with PAX4 [10], 11 upbm affinity estimate (log intensity, higher = more binding, comparable within an allelic series). The binding signal was 14.1 upbm affinity estimate (log intensity, higher = more binding, comparable within an allelic series) with HOXA4 [11]; 14.1 upbm affinity estimate (log intensity, higher = more binding, comparable within an allelic series) with MSX2 [12]; 11.5 upbm affinity estimate (log intensity, higher = more binding, comparable within an allelic series) with PAX4 [13]; 13.7 upbm affinity estimate (log intensity, higher = more binding, comparable within an allelic series) with MSX2 [14]; 13.7 upbm affinity estimate (log intensity, higher = more binding, comparable within an allelic series) with VAX1 [15]; 12.1 upbm affinity estimate (log intensity, higher = more binding, comparable within an allelic series) in the experiment with HOXA4 [16]. The binding signal with PRRX1 [17] was 13.6 upbm affinity estimate (log intensity, higher = more binding, comparable within an allelic series); with VAX1 [18], 13.9 upbm affinity estimate (log intensity, higher = more binding, comparable within an allelic series).
Take CCAGGTCC: the binding signal with HOXB4 [1] was 7.71 upbm affinity estimate (log intensity, higher = more binding, comparable within an allelic series); in the experiment with VENTX [2] it was 7.92 upbm affinity estimate (log intensity, higher = more binding, comparable within an allelic series); with VENTX [6], 7.95 upbm affinity estimate (log intensity, higher = more binding, comparable within an allelic series); with HOXA2, 7.34 upbm affinity estimate (log intensity, higher = more binding, comparable within an allelic series); with HOXB4 [8], 7.79 upbm affinity estimate (log intensity, higher = more binding, comparable within an allelic series).
For CTAATTAC, the binding signal in the experiment with HOXB4 [1] was 13.6 upbm affinity estimate (log intensity, higher = more binding, comparable within an allelic series); with VENTX [2], 12.7 upbm affinity estimate (log intensity, higher = more binding, comparable within an allelic series); with HOXA4 [3], 10.8 upbm affinity estimate (log intensity, higher = more binding, comparable within an allelic series); with ALX4, 14.4 upbm affinity estimate (log intensity, higher = more binding, comparable within an allelic series); with PAX4 [4], 12 upbm affinity estimate (log intensity, higher = more binding, comparable within an allelic series); with PRRX1 [5], 11.5 upbm affinity estimate (log intensity, higher = more binding, comparable within an allelic series). The binding signal was 12.7 upbm affinity estimate (log intensity, higher = more binding, comparable within an allelic series) with VENTX [6]; 14.2 upbm affinity estimate (log intensity, higher = more binding, comparable within an allelic series) with HOXA2; 12.7 upbm affinity estimate (log intensity, higher = more binding, comparable within an allelic series) in the experiment with HOXA4 [7]; 14.4 upbm affinity estimate (log intensity, higher = more binding, comparable within an allelic series) in the experiment with HOXB4 [8]; 12.3 upbm affinity estimate (log intensity, higher = more binding, comparable within an allelic series) with PAX4 [9]; 10.6 upbm affinity estimate (log intensity, higher = more binding, comparable within an allelic series) with PAX4 [10]. Further, the binding signal was 14.2 upbm affinity estimate (log intensity, higher = more binding, comparable within an allelic series) in the experiment with HOXA4 [11]; 14.1 upbm affinity estimate (log intensity, higher = more binding, comparable within an allelic series) with MSX2 [12]; 11.1 upbm affinity estimate (log intensity, higher = more binding, comparable within an allelic series) with PAX4 [13]; 13.8 upbm affinity estimate (log intensity, higher = more binding, comparable within an allelic series) in the experiment with MSX2 [14]; 14 upbm affinity estimate (log intensity, higher = more binding, comparable within an allelic series) with VAX1 [15]; 12.5 upbm affinity estimate (log intensity, higher = more binding, comparable within an allelic series) with HOXA4 [16]. In addition, the binding signal with PRRX1 [17] is 13.6 upbm affinity estimate (log intensity, higher = more binding, comparable within an allelic series); with VAX1 [18], 14.1 upbm affinity estimate (log intensity, higher = more binding, comparable within an allelic series).
For CAATTAAC, the binding signal was 13.2 upbm affinity estimate (log intensity, higher = more binding, comparable within an allelic series) with HOXB4 [1]; 12.2 upbm affinity estimate (log intensity, higher = more binding, comparable within an allelic series) with VENTX [2]; 10.6 upbm affinity estimate (log intensity, higher = more binding, comparable within an allelic series) with HOXA4 [3]; 14 upbm affinity estimate (log intensity, higher = more binding, comparable within an allelic series) in the experiment with ALX4; 11.5 upbm affinity estimate (log intensity, higher = more binding, comparable within an allelic series) with PAX4 [4]; 11.3 upbm affinity estimate (log intensity, higher = more binding, comparable within an allelic series) in the experiment with PRRX1 [5]. Further, the binding signal with VENTX [6] is 11.9 upbm affinity estimate (log intensity, higher = more binding, comparable within an allelic series); in the experiment with HOXA2 it was 13.1 upbm affinity estimate (log intensity, higher = more binding, comparable within an allelic series); in the experiment with HOXA4 [7], 12.4 upbm affinity estimate (log intensity, higher = more binding, comparable within an allelic series); with HOXB4 [8], 13.9 upbm affinity estimate (log intensity, higher = more binding, comparable within an allelic series); with PAX4 [9], 12 upbm affinity estimate (log intensity, higher = more binding, comparable within an allelic series); with PAX4 [10] it was 10.6 upbm affinity estimate (log intensity, higher = more binding, comparable within an allelic series). The binding signal was 13.9 upbm affinity estimate (log intensity, higher = more binding, comparable within an allelic series) in the experiment with HOXA4 [11]; 14 upbm affinity estimate (log intensity, higher = more binding, comparable within an allelic series) with MSX2 [12]; 10.9 upbm affinity estimate (log intensity, higher = more binding, comparable within an allelic series) with PAX4 [13]; 13.6 upbm affinity estimate (log intensity, higher = more binding, comparable within an allelic series) with MSX2 [14]; 12.8 upbm affinity estimate (log intensity, higher = more binding, comparable within an allelic series) with VAX1 [15]; 11.6 upbm affinity estimate (log intensity, higher = more binding, comparable within an allelic series) with HOXA4 [16]. The binding signal with PRRX1 [17] was 13.4 upbm affinity estimate (log intensity, higher = more binding, comparable within an allelic series); in the experiment with VAX1 [18], 13 upbm affinity estimate (log intensity, higher = more binding, comparable within an allelic series).
On to AATTAGTC, for which the binding signal with HOXB4 [1] was 12.4 upbm affinity estimate (log intensity, higher = more binding, comparable within an allelic series); in the experiment with PAX4 [4], 11.7 upbm affinity estimate (log intensity, higher = more binding, comparable within an allelic series); with HOXB4 [8], 13 upbm affinity estimate (log intensity, higher = more binding, comparable within an allelic series); with PAX4 [9], 12.1 upbm affinity estimate (log intensity, higher = more binding, comparable within an allelic series); with PAX4 [10] it was 10.4 upbm affinity estimate (log intensity, higher = more binding, comparable within an allelic series); with MSX2 [12], 13.5 upbm affinity estimate (log intensity, higher = more binding, comparable within an allelic series). The binding signal was 10.8 upbm affinity estimate (log intensity, higher = more binding, comparable within an allelic series) with PAX4 [13]; 13 upbm affinity estimate (log intensity, higher = more binding, comparable within an allelic series) with MSX2 [14]; 12.3 upbm affinity estimate (log intensity, higher = more binding, comparable within an allelic series) with VAX1 [18].
